Test results reported in PubChem BioAssay AID1850 (Southern Research Specialized Biocontainment Screening …, 2009).
Values joined by “and” are separate entries in the source; they are usually repeats but may differ in a detail not shown here. Identical values can stand only once. Out of some 310,000 compounds screened, about 1,000 (0.32%) were called active. The list is a sample of the results. Potency and affinity values are given separately. Values without a mark were called inactive. No rule for the calls is given here.

Experiment: Inhibition of PhoP regulon, Salmonella typhi GFP reporter cells, confirmation, 4 h (AID 1850);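 also: 0% = induced wells with vehicle and 100% = uninduced wells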
Settings: Salmonella Typhi PhoP-promoter GFP reporter, fluorescence, at 50 µM, stronger effect = higher value

| SMILES | inhibition |
| --- | --- |
| CN(C)CCNC(=O)COc1ccc(Cl)cc1Cl | 1.91% |
| COc1ccc(Cl)cc1C(=O)NCCN(C)C | -0.53% |
| CCCSc1nc(N)cc(=O)[nH]1 | 5.93% |
| Cc1ccc2c(c1)c1c3n2CCN(C(=O)CCl)C3CCC1 (stereo not drawn) | 7.2% |
| Cc1ccc2c(c1)c1c3n2CCCNC3CCC1 (stereo not drawn) | 5.15% |
| Cc1ccc2c(c1)c1c3n2CCN=C3CCC1 | 0.52% |
| Cc1ccc2c(c1)c1c3n2CCN(C(=O)CN2CCN(C)CC2)C3CCC1 (stereo not drawn) | 4.43% |
| c1ccc(-c2ccc3c(c2)c2c4n3CCN=C4CCC2)cc1 | 6.31% |
| Oc1ccc2c(c1)c1c3n2CCNC3CCC1 (stereo not drawn) | -4.83% |
| CCOP(=O)(c1ccccc1)C1(O)CCCCC1 (stereo not drawn) | 14.1% |
| Cc1ccc(S(=O)(=O)N2C(=O)CCC2C(=O)O/N=C(\N)c2ccccc2)cc1 (stereo not drawn) | -13.3% |
| O=C(CN(C(=O)c1csnn1)c1ccccc1Cl)NC1CCCC1 | 13.4% |
| O=C(O)c1cccc([N+](=O)[O-])c1C(=O)Nc1nc2ccccc2s1 | 4.78% |
| CCn1c(CN2c3ccccc3Sc3ccccc32)n[nH]c1=S | 4.44% |
| O=C(c1cccc(Cl)c1)N1CCCc2ccccc21 | 4.51% |
| Cc1ccc(S(=O)(=O)N2CCN(c3cnn(C)c(=O)c3Cl)CC2)cc1 | -6.96% |
| CCCCn1c(N)c(N(CCC(C)C)C(=O)CCN2C(=O)C3CC=CCC3C2=O)c(=O)[nH]c1=O (stereo not drawn) | 0.9% |
| CCOC(=O)c1c(NC(=O)Cn2nc(C(=O)O)c3ccccc3c2=O)sc2c1CCC(C)C2 (stereo not drawn) | 17.9% |
| COc1cccc(C2(O)CC(C(F)(F)F)=NN2C(=O)c2ccccn2)c1 (stereo not drawn) | 7.91% |
| C[n+]1c2n(c3ccccc31)N=C(c1ccccc1)CS2 | 0.32% and 11.8% |
| C[n+]1c2n(c3ccccc31)N=C(c1ccc(Cl)cc1)CS2 | 12.3% |
| O=C(CSC1=NS(=O)(=O)c2ccccc2N1)NCc1ccc(F)cc1 | -4.98% |
| O=C(CNC(=O)c1ccccc1)N/N=C/c1cccs1 | -1.08% |
| O=C(CNC(=O)c1cccc(F)c1)N/N=C/c1cccc([N+](=O)[O-])c1 | -5.75% |
| O=C(Cc1ccccc1)N/N=C/c1ccc([N+](=O)[O-])s1 | -7.77% |

| SMILES | inhibition |
| --- | --- |
| O=C(CNC(=O)c1ccccc1Cl)N/N=C/c1ccc([N+](=O)[O-])s1 | -11.8% |
| O=C(Cc1cccs1)N/N=C/c1ccccc1 | 10.9% |
| O=C(Cc1ccccc1)NCC(=O)N/N=C/c1ccc([N+](=O)[O-])s1 | 11.8% |
| Cn1cccc1Cc1nnc(SCC(=O)Nc2ccc3c(c2)OCO3)n1-c1ccc(F)cc1 | -1.53% |
| NC(=O)CN1C(=O)NC2(CCOc3ccccc32)C1=O (stereo not drawn) | 1.52% |
| CC(=O)Nc1ccc(NC(=O)c2cccc(-c3cc4ccccc4oc3=O)c2)cc1 | 12.9% |
| CCn1cc(C(=O)NCCCOC(C)C)c2cc(OC)c(OC)cc2c1=O | 2.36% |
| CN(C)c1ccc(P(=O)(COc2ccc([N+](=O)[O-])cc2)c2ccc(N(C)C)cc2)cc1 | 2.27% |
| O=C(CSc1ccc(-c2cccnc2)nn1)N1CCCCCC1 | 1.55% |
| O=C(CCCn1cc([N+](=O)[O-])cn1)NCc1ccccc1 | 8.46% |
| Cc1c(C(=S)NC(=O)C2CC2)c(=O)n(-c2ccccc2)n1C | -1.42% |
| CCc1ccc2c(CN(CC)Cc3nc4ccccc4c(=O)[nH]3)cc(=O)oc2c1 | 1.52% |
| Cc1ccc(Cn2c(N)nc3ccccc32)cc1 | 9.42% |
| Nc1nc2ccccc2n1CCOc1ccc(F)cc1 | -3.28% |
| CCn1c(N)nc2ccccc21 | 4.17% |
| Nc1nc2ccccc2n1CCOc1ccc(Cl)cc1 | 14.7% |
| Cc1ccc(NS(=O)(=O)c2ccc(C(=O)N3CC(C)CC(C)C3)cc2)cc1 (stereo not drawn) | -0.14% |
| Cc1cc(=O)oc2cc(OCc3ccc(S(=O)(=O)N4CCOCC4)cc3)ccc12 | -0.96% |
| CC(C(=O)N(C)C1CCS(=O)(=O)C1)N1C(=O)/C(=C/c2ccc(F)cc2)SC1=S (stereo not drawn) | -40% |
| COc1ccc(/C=C2\SC(=S)N(C(C)C(=O)NC3C=CS(=O)(=O)C3)C2=O)cc1 (stereo not drawn) | 0.74% |
| COc1cccc(/C=C2\SC(=S)N(C(C)C(=O)NC3C=CS(=O)(=O)C3)C2=O)c1 (stereo not drawn) | -39% |
| O=C(CN1C(=O)/C(=C/c2cccc(Cl)c2)SC1=S)NC1C=CS(=O)(=O)C1 (stereo not drawn) | -2.52% |
| CC(C(=O)NC1C=CS(=O)(=O)C1)N1C(=O)/C(=C\c2ccccc2)SC1=S (stereo not drawn) | -9.78% |
| CC(C)c1ccc(/C=C2\SC(=O)N(CC(=O)NC3CCS(=O)(=O)C3)C2=O)cc1 (stereo not drawn) | -0.28% |
| COc1cc2c(cc1OC)C(C)N(C(=O)c1c(C)noc1C)CC2 (stereo not drawn) | -18.4% |

| SMILES | inhibition |
| --- | --- |
| CC(=O)CCC(=O)OCC(=O)Nc1ccc(SC(F)F)cc1 | -3.54% |
| O=C1CCC(=O)N1c1ccc(NC2CCN(Cc3ccccc3)CC2)c([N+](=O)[O-])c1 | -3.82% |
| CC1(C)C2CC[C@]3(C)C(CC=C4[C@@H]5C[C@@](C)(CO)[C@@H](O)C[C@]5(C(=O)O)CC[C@]43C)[C@@]2(C)CC[C@@H]1O (stereo partly drawn) | -13.5% |
| CC(C)(C)NCc1cccn1-c1sc2c(c1C#N)CCCC2 | -5.99% |
| C=CC[n+]1c(/C=C2\C=Cc3cc(C)ccc3N2CC)ccc2ccccc21 | -11.1% |
| CCN1/C(=C/c2ccc3ccccc3[n+]2CCCS(=O)(=O)[O-])C=Cc2cc(C)ccc21 | 14.2% |
| CCOC(=O)C(=CNc1ccc(C(O)(C(=O)OCC)C(F)(F)F)cc1C)C(=O)OCC (stereo not drawn) | -10.1% |
| CCOC(=O)c1[nH]c2ccc(OC)cc2c1NC(=O)CN1CCSCC1 | 6.71% |
| Cc1cccc(N2CCN(C(=O)c3csc4ccccc34)CC2C)c1 (stereo not drawn) | -6.46% |
| Nc1nonc1C(=O)N/N=C/c1ccc([N+](=O)[O-])o1 | -4.72% |
| Cc1nonc1C(=O)N/N=C/c1ccc(O)c(O)c1 | -18.7% |
| Cc1nonc1C(=O)N/N=C/c1cccc(O)c1 | -9.29% |
| CCCOc1ccc(CCC(=O)N/N=C/c2ccc([N+](=O)[O-])o2)cc1 | 3.44% |
| Cc1cc(C(=O)N/N=C/c2ccc([N+](=O)[O-])o2)c(C)o1 | -1.11% |
| Cc1ccc(NC(=O)CCC(=O)N/N=C/c2ccc([N+](=O)[O-])o2)cc1C | -0.54% |
| O=C(CSc1ccc(Cl)cc1)N/N=C/c1ccc([N+](=O)[O-])o1 | -1.14% |
| CCCCCC(=O)N/N=C/c1ccc([N+](=O)[O-])o1 | 17.1% |
| COc1ccccc1C(=O)N1CCc2ccccc21 | -2.54% |
| COCCN(C(=S)Nc1cc(C)cc(C)c1)C(C)c1cccnc1 (stereo not drawn) | -6.47% |
| O=C1c2ccccc2C(=O)N1OCc1ccccc1 | -23.3% |
| COc1ccc(N(C)C(=O)CCC(=O)Nc2ccc3nc(N4CCOCC4)cc(C)c3c2)c(OC)c1 | -10.9% |
| CC(C)c1ccccc1OCC(=O)Nc1ccc2[nH]ncc2c1 | -2.28% |
| O=C1CC(c2ccccc2Cl)CC(O)=C1C=Nc1ccccc1 (stereo not drawn) | -11% |
| O=C(CNc1cccc([N+](=O)[O-])c1)N/N=C/c1ccc([N+](=O)[O-])o1 | 17.3% |
| Cc1nc2ccccn2c1C(=O)N/N=C/c1ccc([N+](=O)[O-])cc1 | 2.94% |

| SMILES | inhibition |
| --- | --- |
| Cc1cc(C)cc(OCC(=O)N/N=C/c2ccc([N+](=O)[O-])o2)c1 | -6.8% |
| O=C(CCN1CCN(c2ccccc2)CC1)N/N=C/c1ccccc1O | -12.1% |
| Cc1nc2ccccn2c1C(=O)N/N=C/c1ccccc1[N+](=O)[O-] | 5.76% |
| O=C(Cc1ccccc1)N/N=C/c1ccc(-c2ccc([N+](=O)[O-])cc2)o1 | -11.9% |
| CC(=O)Nc1ccc(/C=N/NC(=O)CCN2CCN(c3ccccc3)CC2)cc1 | 3.88% |
| O=C(COc1ccccc1)N/N=C/c1ccc([N+](=O)[O-])o1 | 3.11% |
| COc1cc(Nc2nc3ccccc3nc2NS(=O)(=O)c2ccc([N+](=O)[O-])cc2)cc(OC)c1OC | 6.03% |
| CN(Cc1ccccc1)CC(O)COc1ccc(CNCCc2cccnc2)cc1 (stereo not drawn) | 9.53% |
| Cc1ncc(CCl)c2c1OC(C)(C)OC2 | 5.02% |
| COc1ccc(NC(=O)NCc2cccnc2)c(OC)c1 | -7.58% |
| O=C(Cc1ccccc1)Nc1nccs1 | -0.57% |
| Cc1cc(OC(C)C(=O)N2C[C@H]3C[C@@H](C2)c2cccc(=O)n2C3)c2c(C)c(C)c(=O)oc2c1 (stereo partly drawn) | -6.28% |
| CC(C)Cc1nnc(NC(=O)CCC(=O)N2CCN(c3ccccn3)CC2)s1 | -13% |
| O=[N+]([O-])c1cccnc1NCCc1c[nH]c2ccccc12 | -3.53% |
| Cc1cc(NC(=O)CSCC(=O)N2CCN(c3cccc(C(F)(F)F)c3)CC2)no1 | 6.28% |
| O=C(N/N=C/C=C/c1ccccc1[N+](=O)[O-])c1cccs1 | -2.89% |
| O=C(N/N=C/c1ccc([N+](=O)[O-])o1)c1ccc2c(c1)OCO2 | 3.54% |
| NC(=O)N/N=C/c1ccc([N+](=O)[O-])o1 | 1.06% |
| O=C(N/N=C/C=C/c1ccc([N+](=O)[O-])cc1)c1cccs1 | 6.74% |
| O=C(CN1CCCCCCC1)N/N=C/c1ccc([N+](=O)[O-])o1 | 8.07% |
| C/C(=N/NC(=O)C(O)(c1ccccc1)c1ccccc1)c1ccc([N+](=O)[O-])o1 | -14% |
| CCOC(=O)N/N=C(\C)c1ccc(C)o1 | -8.47% |
| CCCC(=O)Nc1ccc(C(=O)N/N=C/c2ccc([N+](=O)[O-])o2)cc1 | 14.4% |
